Assay in all cases: DAPPL (digital affinity profiling via proximity ligation, sequencing); 10 mM Tris-HCl pH 7.5, 50 mM NaCl, 1 mM DTT, 4% glycerol, room temperature, 30 min; GST-TFs on glutathione beads, 16-mer random dsDNA library, 0.1% formaldehyde crosslink after washing; high values mean tight binding
One assay has as its target T1, FEV (Homo sapiens, UniProt Q99581 1-238).
T1 sequence: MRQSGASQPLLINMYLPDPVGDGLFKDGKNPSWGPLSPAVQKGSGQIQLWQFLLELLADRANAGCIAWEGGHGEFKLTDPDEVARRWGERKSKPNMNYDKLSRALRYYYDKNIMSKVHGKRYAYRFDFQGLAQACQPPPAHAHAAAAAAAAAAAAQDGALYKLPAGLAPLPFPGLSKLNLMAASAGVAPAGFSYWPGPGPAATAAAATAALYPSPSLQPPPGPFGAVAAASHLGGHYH
The note with it: protein: recombinant; tags: N-terminal GST; dsDNA, one strand shown. The method, boiled down: (§1)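 Yeast served to express human transcription factors as GST fusions, which were then captured on glutathione beads and labelled with DNA barcodes. Pooled with a tag-only sample, they were incubated with 200 nmole of a 16-mer random double-stranded DNA library for 30 min at room temperature in Tris/NaCl/DTT/glycerol buffer, washed, crosslinked with 0.1% formaldehyde, ligated by proximity, amplified by PCR and sequenced. Dividing each hexamer's read frequency for a factor by its frequency for the tag-only sample gives the binding signal.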

In a further assay the target is ETV5 (Homo sapiens, UniProt P41161 1-510). The note with it: protein: recombinant; tags: N-terminal GST; dsDNA, one strand shown. The method, boiled down:
as §1

The next assay addresses HSF1 (Homo sapiens, UniProt Q00613 1-529). The note with it: protein: recombinant; tags: N-terminal GST; chain copies: 3; dsDNA, one strand shown. The method, boiled down: as §1
A further assay concerns the target T2, SPIC (Homo sapiens, UniProt Q8N5J4 1-248).
T2 sequence: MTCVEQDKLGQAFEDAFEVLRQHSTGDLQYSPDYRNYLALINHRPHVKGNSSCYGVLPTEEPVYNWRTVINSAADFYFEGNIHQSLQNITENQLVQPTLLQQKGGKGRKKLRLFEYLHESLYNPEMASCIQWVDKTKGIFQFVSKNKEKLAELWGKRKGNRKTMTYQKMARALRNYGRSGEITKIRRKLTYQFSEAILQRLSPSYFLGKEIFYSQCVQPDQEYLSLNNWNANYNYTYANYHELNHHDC
The note with it: protein: recombinant; tags: N-terminal GST; dsDNA, one strand shown. In short, it runs like this:
as §1

A further assay concerns the target ELF4 (Homo sapiens, UniProt Q99607 1-663). To be noted: protein: recombinant; tags: N-terminal GST; dsDNA, one strand shown. The method, boiled down: as §1
Another assay concerns the target T3, ELK4 (Homo sapiens, UniProt P28324-2 1-405).
T3 sequence: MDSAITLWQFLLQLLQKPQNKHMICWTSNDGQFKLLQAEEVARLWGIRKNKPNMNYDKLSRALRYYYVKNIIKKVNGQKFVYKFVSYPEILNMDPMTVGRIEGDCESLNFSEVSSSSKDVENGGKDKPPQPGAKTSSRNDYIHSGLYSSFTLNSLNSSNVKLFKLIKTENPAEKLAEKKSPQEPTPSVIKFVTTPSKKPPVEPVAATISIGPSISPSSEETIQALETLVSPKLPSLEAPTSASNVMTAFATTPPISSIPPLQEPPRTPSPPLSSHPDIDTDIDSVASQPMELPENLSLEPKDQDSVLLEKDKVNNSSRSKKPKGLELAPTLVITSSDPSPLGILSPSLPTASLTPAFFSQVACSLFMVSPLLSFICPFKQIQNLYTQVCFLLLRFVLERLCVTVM
To be noted: protein: recombinant; tags: N-terminal GST; dsDNA, one strand shown. In short, it runs like this:
as §1

For a further assay, the target named is T4, ETV2 (Homo sapiens, UniProt O00321 1-342).
T4 sequence: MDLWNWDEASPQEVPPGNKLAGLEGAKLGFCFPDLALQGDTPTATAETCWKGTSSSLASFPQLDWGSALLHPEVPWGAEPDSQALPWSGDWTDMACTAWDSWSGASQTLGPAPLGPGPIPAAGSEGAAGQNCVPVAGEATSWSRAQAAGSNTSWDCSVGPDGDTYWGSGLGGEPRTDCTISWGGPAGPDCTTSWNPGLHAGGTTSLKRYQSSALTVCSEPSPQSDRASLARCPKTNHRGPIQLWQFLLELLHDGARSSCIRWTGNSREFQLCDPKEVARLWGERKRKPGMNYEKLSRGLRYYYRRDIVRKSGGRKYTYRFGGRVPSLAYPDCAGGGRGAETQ
To be noted: protein: recombinant; tags: N-terminal GST; dsDNA, one strand shown. The method, boiled down:
as §1

A further assay addresses T5, ELF3 (Homo sapiens, UniProt P78545 1-371).
T5 sequence: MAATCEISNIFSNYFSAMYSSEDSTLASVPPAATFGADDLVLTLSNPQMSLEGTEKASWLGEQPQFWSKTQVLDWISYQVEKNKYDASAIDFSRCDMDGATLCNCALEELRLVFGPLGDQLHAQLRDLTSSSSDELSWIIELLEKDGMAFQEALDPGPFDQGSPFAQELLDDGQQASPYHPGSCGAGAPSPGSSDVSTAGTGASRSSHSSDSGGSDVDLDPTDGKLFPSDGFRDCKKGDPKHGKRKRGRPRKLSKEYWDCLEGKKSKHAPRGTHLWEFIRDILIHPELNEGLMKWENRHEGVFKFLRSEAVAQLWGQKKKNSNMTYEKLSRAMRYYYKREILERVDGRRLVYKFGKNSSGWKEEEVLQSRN
The note with it: protein: recombinant; tags: N-terminal GST; dsDNA, one strand shown. The method, boiled down: as §1

For a further assay, the target named is CRX (Homo sapiens, UniProt O43186 1-299). The note with it: protein: recombinant; tags: N-terminal GST; dsDNA, one strand shown. The method, boiled down: as §1
A further assay addresses ETV1 (Homo sapiens, UniProt P50549 1-477). To be noted: protein: recombinant; tags: N-terminal GST; dsDNA, one strand shown. In short, it runs like this:
as §1

The next assay deals with T6, ERF (Homo sapiens, UniProt P50548 1-548).
T6 sequence: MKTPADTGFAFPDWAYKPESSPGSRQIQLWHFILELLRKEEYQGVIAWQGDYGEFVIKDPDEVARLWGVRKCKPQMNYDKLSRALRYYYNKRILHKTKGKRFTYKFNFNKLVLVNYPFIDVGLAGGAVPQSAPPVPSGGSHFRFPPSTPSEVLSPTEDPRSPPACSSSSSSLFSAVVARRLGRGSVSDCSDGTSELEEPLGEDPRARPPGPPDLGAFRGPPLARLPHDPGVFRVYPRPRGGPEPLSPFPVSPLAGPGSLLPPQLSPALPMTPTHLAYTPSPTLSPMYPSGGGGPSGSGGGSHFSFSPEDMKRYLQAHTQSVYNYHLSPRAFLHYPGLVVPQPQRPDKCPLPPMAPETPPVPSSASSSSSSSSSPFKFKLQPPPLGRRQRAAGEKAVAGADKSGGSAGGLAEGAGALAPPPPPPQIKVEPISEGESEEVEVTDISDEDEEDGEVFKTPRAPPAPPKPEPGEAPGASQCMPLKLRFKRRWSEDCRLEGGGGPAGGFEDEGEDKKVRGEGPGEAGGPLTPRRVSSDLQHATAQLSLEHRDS
The note with it: protein: recombinant; tags: N-terminal GST; dsDNA, one strand shown. The method, boiled down:
as §1

The target of the next assay is T7, ETV3L (Homo sapiens, UniProt Q6ZN32 1-361).
T7 sequence: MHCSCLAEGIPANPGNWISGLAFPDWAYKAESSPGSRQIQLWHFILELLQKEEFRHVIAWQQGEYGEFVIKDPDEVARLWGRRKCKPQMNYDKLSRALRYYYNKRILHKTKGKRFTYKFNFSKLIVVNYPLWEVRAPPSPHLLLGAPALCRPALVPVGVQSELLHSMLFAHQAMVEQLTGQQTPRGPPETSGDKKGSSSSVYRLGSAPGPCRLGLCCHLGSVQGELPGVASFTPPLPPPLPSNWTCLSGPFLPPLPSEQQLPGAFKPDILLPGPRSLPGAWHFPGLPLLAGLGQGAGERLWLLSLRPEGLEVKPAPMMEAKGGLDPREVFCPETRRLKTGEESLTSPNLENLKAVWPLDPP
To be noted: protein: recombinant; tags: N-terminal GST; dsDNA, one strand shown. The method, boiled down:
as §1

A further assay has as its target T8, ETS2 (Homo sapiens, UniProt P15036 1-469).
T8 sequence: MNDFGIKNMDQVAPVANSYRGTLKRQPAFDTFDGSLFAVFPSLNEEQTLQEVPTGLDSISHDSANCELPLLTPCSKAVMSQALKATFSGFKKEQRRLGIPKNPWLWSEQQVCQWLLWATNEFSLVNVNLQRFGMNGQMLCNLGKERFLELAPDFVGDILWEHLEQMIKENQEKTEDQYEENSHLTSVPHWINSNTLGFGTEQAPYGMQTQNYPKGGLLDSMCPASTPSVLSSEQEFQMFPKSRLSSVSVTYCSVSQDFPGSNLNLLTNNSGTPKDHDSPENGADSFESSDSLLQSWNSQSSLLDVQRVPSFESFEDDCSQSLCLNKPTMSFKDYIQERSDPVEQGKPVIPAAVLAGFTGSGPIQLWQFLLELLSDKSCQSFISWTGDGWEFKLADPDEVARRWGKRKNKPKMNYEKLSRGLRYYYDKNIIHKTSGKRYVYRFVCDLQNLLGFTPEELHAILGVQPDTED
The note with it: protein: recombinant; tags: N-terminal GST; dsDNA, one strand shown. In short, it runs like this: as §1

The next assay has as its target T9, SPDEF (Homo sapiens, UniProt O95238 1-335).
T9 sequence: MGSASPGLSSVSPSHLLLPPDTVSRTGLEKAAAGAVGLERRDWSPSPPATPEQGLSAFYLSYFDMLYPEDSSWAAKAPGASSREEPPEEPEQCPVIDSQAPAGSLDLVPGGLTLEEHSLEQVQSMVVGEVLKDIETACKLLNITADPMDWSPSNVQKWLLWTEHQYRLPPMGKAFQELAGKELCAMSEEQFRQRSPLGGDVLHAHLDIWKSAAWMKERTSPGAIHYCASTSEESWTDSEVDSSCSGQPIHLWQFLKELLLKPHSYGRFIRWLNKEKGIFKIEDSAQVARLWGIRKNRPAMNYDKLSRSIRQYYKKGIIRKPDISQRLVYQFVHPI
To be noted: protein: recombinant; tags: N-terminal GST; dsDNA, one strand shown. In short, it runs like this:
as §1

The target of the next assay is T10, ETV7 (Homo sapiens, UniProt Q9Y603 1-341).
T10 sequence: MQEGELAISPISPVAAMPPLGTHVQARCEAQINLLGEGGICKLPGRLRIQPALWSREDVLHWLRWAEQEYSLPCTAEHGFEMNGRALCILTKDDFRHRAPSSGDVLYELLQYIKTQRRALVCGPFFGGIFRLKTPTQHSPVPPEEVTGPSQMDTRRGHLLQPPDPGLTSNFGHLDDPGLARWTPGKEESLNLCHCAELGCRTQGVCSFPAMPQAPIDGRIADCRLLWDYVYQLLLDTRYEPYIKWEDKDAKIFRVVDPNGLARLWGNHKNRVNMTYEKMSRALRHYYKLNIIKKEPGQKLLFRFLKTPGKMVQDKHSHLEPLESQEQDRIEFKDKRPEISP
To be noted: protein: recombinant; tags: N-terminal GST; dsDNA, one strand shown. In short, it runs like this: as §1

The next assay deals with T11, ELF5 (Homo sapiens, UniProt Q9UKW6-2 1-255).
T11 sequence: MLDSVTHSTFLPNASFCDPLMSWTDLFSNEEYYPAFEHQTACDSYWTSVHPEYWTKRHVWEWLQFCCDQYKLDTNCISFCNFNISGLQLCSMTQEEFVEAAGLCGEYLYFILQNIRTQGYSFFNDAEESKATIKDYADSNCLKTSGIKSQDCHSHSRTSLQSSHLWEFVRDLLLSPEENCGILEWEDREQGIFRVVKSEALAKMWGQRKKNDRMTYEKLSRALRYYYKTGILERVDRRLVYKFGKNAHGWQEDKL
To be noted: protein: recombinant; tags: N-terminal GST; dsDNA, one strand shown. The method, boiled down: as §1

In another assay the target is T12, ETV3 (Homo sapiens, UniProt P41162-2 1-143).
T12 sequence: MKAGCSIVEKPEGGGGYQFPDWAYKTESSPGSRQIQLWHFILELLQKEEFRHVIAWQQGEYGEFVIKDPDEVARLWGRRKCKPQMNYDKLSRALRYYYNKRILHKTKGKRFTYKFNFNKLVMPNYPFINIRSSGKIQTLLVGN
The note with it: protein: recombinant; tags: N-terminal GST; dsDNA, one strand shown. In short, it runs like this:
as §1

The next assay addresses ETV6 (Homo sapiens, UniProt P41212 1-452). To be noted: protein: recombinant; tags: N-terminal GST; dsDNA, one strand shown. In short, it runs like this: as §1

HSF1, sequence (Q00613 whole entry): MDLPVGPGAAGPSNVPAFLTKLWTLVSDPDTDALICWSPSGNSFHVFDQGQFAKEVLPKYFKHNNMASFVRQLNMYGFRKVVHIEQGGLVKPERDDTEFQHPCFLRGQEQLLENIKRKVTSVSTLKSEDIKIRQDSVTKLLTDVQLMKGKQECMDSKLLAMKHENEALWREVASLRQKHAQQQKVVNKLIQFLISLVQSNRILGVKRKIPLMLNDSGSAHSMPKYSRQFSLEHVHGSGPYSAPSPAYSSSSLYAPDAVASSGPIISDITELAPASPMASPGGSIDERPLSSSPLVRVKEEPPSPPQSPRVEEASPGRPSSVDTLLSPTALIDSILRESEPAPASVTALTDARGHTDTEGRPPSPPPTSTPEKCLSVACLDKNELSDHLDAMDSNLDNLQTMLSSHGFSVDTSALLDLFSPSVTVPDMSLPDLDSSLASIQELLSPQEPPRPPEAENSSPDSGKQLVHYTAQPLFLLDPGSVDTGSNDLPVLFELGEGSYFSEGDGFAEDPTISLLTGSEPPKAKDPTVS
ELF4, sequence (Q99607 whole entry): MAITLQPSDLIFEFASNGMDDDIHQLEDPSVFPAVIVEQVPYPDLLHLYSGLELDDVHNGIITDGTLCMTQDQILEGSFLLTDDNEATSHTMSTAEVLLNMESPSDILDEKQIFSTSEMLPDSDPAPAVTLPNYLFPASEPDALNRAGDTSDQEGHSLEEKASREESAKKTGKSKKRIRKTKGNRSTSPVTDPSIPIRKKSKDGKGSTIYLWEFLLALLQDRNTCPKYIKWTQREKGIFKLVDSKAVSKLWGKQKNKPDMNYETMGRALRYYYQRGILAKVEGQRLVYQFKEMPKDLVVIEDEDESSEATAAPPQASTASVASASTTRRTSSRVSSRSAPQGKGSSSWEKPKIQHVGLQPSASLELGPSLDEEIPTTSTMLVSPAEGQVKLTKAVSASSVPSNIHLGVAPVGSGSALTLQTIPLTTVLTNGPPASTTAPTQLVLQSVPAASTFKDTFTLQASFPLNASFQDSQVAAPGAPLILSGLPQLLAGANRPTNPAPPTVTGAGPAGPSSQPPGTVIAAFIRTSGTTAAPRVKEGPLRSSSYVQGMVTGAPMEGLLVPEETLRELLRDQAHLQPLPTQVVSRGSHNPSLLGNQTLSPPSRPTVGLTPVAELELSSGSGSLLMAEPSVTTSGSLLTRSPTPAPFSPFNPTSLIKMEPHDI
CRX, sequence (O43186 whole entry): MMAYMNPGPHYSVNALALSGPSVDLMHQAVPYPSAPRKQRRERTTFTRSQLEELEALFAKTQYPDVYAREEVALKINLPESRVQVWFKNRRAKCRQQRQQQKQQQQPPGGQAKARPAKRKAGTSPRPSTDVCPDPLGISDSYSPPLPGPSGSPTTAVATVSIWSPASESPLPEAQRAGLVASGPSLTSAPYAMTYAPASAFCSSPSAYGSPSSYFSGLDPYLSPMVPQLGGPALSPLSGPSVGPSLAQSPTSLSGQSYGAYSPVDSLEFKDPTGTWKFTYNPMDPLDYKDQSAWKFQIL
ETV6, sequence (P41212 whole entry): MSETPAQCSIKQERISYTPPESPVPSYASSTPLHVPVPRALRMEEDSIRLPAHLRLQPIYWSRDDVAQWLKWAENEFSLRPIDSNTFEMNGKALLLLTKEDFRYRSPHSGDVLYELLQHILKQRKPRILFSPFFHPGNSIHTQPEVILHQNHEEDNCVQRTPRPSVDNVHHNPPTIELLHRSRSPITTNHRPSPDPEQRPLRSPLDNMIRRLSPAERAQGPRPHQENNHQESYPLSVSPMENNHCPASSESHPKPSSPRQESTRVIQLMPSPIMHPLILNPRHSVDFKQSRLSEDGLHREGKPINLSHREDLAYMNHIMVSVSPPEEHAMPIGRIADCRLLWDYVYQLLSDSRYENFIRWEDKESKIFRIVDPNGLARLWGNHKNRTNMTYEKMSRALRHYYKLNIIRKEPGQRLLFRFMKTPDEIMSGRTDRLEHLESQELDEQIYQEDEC
ETV1, sequence (P50549 whole entry): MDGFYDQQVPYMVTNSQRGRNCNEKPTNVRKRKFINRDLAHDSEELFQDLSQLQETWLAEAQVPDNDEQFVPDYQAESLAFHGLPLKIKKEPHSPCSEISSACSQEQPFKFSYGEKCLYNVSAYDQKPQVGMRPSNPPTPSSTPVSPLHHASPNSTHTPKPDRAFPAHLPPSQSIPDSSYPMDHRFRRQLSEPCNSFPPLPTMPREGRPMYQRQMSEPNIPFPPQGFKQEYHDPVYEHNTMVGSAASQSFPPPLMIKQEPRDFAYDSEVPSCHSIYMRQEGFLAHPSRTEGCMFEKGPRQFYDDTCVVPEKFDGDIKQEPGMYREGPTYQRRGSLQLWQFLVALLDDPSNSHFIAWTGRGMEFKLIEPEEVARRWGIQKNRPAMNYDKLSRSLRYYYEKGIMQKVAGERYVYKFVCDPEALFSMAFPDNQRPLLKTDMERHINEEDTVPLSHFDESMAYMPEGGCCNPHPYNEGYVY
ETV5, sequence (P41161 whole entry): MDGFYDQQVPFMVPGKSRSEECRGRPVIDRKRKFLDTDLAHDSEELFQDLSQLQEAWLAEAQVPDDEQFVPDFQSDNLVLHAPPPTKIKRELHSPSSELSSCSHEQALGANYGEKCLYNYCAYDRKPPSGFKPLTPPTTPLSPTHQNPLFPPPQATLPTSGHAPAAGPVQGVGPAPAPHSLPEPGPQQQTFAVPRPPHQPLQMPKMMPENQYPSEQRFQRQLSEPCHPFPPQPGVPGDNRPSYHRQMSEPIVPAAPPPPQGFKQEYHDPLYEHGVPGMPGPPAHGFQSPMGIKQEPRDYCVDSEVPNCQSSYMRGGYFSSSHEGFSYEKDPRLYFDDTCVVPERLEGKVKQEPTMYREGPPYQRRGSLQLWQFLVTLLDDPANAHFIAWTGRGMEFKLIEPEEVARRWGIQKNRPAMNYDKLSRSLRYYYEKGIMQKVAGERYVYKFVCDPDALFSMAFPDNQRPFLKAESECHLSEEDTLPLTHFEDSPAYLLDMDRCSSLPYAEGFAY

As for CTATCT, the binding signal in the assay with FEV is 1.34 fold enrichment (6-mer frequency, TF over GST control); with ETV5, 1.22 fold enrichment (6-mer frequency, TF over GST control); in the assay with HSF1, 1.4 fold enrichment (6-mer frequency, TF over GST control); in the assay with SPIC, 1.34 fold enrichment (6-mer frequency, TF over GST control); with ELF4 it was 1.34 fold enrichment (6-mer frequency, TF over GST control); with ELK4, 1.15 fold enrichment (6-mer frequency, TF over GST control). Moreover, the binding signal is 1.39 fold enrichment (6-mer frequency, TF over GST control) in the assay with ETV2; 1.29 fold enrichment (6-mer frequency, TF over GST control) with ELF3; 1.4 fold enrichment (6-mer frequency, TF over GST control) with CRX; 1.24 fold enrichment (6-mer frequency, TF over GST control) with ETV1; 1.42 fold enrichment (6-mer frequency, TF over GST control) with ERF; 1.39 fold enrichment (6-mer frequency, TF over GST control) with ETV3L. Also, the binding signal with ETS2 is 1.39 fold enrichment (6-mer frequency, TF over GST control); with SPDEF, 1.3 fold enrichment (6-mer frequency, TF over GST control); with ETV7, 1.4 fold enrichment (6-mer frequency, TF over GST control); with ELF5 it was 1.3 fold enrichment (6-mer frequency, TF over GST control); in the assay with ETV3, 1.28 fold enrichment (6-mer frequency, TF over GST control); in the assay with ETV6, 1.32 fold enrichment (6-mer frequency, TF over GST control).

Source of the values: PMC7862700, “An all-to-all approach to the identification of sequence-specific readers for epigenetic DNA modifications on cytosine”.
